Screens from PubChem BioAssay.
MITF TRPM1 HTS: MITF TRPM1 promoter activation in melanoma cells; activation, % at 12.5 µM; AID 588334; actives 0.75% (n = 300,000); SK-MEL-5 TRPM1-promoter luciferase, 24 h; % of positive control, neutral wells = 0;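 active means mean activation of at least 80% with every replicate also reaching 80%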
SMARCA2 activ: activators of SMARCA2 function | MG213 cells, MMTV-luciferase reporter, dexamethasone, overnight | activation, % at 9.1 µM | actives 1% (n = 370,000) | AID 652017; in the data active means activation above about 7.8%
esBAF inh: blocks esBAF chromatin remodeling in mouse ES cells. Bmi1-luciferase knock-in reporter, 24 h; 100% = twice the neutral-well signal. reporter increase, % at 12.5 µM. actives 2% (n = 350,000). AID 602393; in the data active means activation above about 40%;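 further: a rise in the Bmi1 reporter signal indicates esBAF inhibition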
AF4-AF9 inh: blocks AF4 peptide binding to human AF9; P42568; AlphaScreen, biotin-AF4 peptide binding to FLAG-AF9; inhibition, % at 10 µM; actives 0.47% (n = 350,000);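 active means every replicate reaching a set inhibition limit, whatever the replicate mean, cut at about 25% in these data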
Wnt act: Wnt/beta-catenin pathway activation; Wnt/beta-catenin reporter cell assay, activator, plate reader; activation, % at 9.35 µM; actives 1.2% (n = 300,000); AID 743398; in the data active means activation above about 30%, passing the limit was not always enough
FGF22 binding-1: shifts melting point of recombinant human FGF22; Q9HCT0; recombinant FGF22 thermal shift, SYPRO orange fluorescence; percent of sucrose octasulfate shift, DMSO zero; activity (Tm shift, normalised), % at 9.99 µM; actives 1.5% (n = 340,000); AID 651658;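 active means mean Tm shift, scaled 0 neutral to 100 positive control, at about 1.3% or above, every replicate too, limit read from the data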
Target sequence (Q9HCT0 whole entry, looked up): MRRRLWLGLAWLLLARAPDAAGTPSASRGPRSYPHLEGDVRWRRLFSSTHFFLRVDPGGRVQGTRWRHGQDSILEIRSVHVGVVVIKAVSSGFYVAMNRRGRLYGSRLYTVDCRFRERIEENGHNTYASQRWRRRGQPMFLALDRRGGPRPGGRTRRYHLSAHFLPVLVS
FGF22 binding-2: binds human FGF22 shifting its melting temperature | shares compounds with FGF22 binding-1 | recombinant FGF22 thermal shift, SYPRO orange fluorescence | thermal shift activity, °C (ΔTm) at 38 µM | actives 2% (n = 1,000) | AID 720646;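 active means fitted rise in melting shift crosses a set limit at or below the top valid dose tested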
SYPRO no-protein: counter-screen for FGF22 binders: compound-only thermal shift, no protein | shares compounds with FGF22 binding-1 | compound-only SYPRO orange thermal shift counter-screen | AC50, µM (highest dose often 38 µM) | actives 2% (n = 1,000);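 active means rising signal whose fitted curve reaches the 0.54 level within the top valid dose, showing a melting point, actives reach about 13 µM in these data; inactive means the rest, including activity in the opposite direction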; further: value is where the raw curve crosses a fixed level and not half-maximal
Numbers stand for hits; 0 = inactive; - = no result given; ! = not active in a repeat. An excerpt weighted towards active compounds, which were near 4.3% of everything screened.

SMILES	MITF TRPM1 HTS	SMARCA2 activ	esBAF inh	AF4-AF9 inh	Wnt act	FGF22 binding-1	FGF22 binding-2	SYPRO no-protein
CN1C(=O)c2cc(NC(=O)C3CC3)ccc2OC[C@H]2O[C@@H](CC(=O)O)CC[C@@H]21	-	-	-	0	-	-	-	-
O=C(Nc1cccc(C(F)(F)F)c1)c1cccc(NS(=O)(=O)c2ccc(O)c(C(=O)O)c2)c1	-	0	0	0	0	1.7	0	0
C[C@H](CO)N1C[C@H](C)[C@@H](CN(C)C(=O)Nc2cccc3ccccc23)Oc2c(NC(=O)C3CC3)cccc2C1=O	-	-	0	0	-	2.2	0	0
Oc1ccc(-c2nnc(Nc3cccc(O)c3)c3ccccc23)cc1	0	0	-	0	0	1.9	0	0
CC(C)(C)c1ccc(C2CC2C(=O)N/N=C\c2ccc[nH]2)cc1 (stereo not drawn)	0	0	0	0	0	2.0	0	0
FC(F)(F)c1ccccc1Cc1c(-c2cccc(Br)c2)nc2ccc(Cl)cn12	-	0	0	0	0	0	-	-
COCC(=O)Nc1ccc2c(c1)[C@H]1C[C@@H](CC(=O)NCCN3CCCCC3)O[C@H](CO)[C@H]1O2	-	-	0	0	-	1.3	0	0
C[C@@H]1CN([C@H](C)CO)C(=O)c2cc(Br)cnc2O[C@@H]1CN(C)Cc1ccc(F)cc1	-	0	0	0	0	21!	0	0
N#Cc1nc(-c2cccc3ccccc23)oc1N1CCCCC1	0	0	0	-	-	-	-	-
Cc1cccc(NC(=O)c2ccc(-c3ccccc3[N+](=O)[O-])o2)c1	0	0	0	0	0	1.6	0	0
COc1ccccc1NC(=O)c1ccc(NC(=O)c2ccc(=O)[nH]c2)cc1	0	0	0	0	0	1.9	0	0
CCCC#Cc1ccc2c(c1)O[C@@H](CN(C)C(=O)COC)[C@@H](C)CN([C@@H](C)CO)S2(=O)=O	-	-	0	0	-	0	-	-
COc1cccc(NC(=O)OCCN2CCN(Cc3ccccc3)CCC2=O)c1	0	0	0	0	0	1.5	0	0
N#Cc1ccc(NC(=O)Nc2cccc(C#N)c2)cc1	0	0	-	0	0	1.9	-	6.4µM
O=C(CNS(=O)(=O)c1ccccc1)OCC(=O)c1c[nH]c2ccccc12	-	0	0	0	0	2.1	0	0
COc1ccc(C)cc1NC(=O)C1CCN(S(=O)(=O)c2cccs2)CC1	0	0	0	0	0	1.9	0	0
Fc1cccc(NC(=S)NCCCN2CCOCC2)c1	0	0	0	-	-	-	-	-
COC(=O)CNC(c1ccccc1)c1cc(Cl)ccc1NC(=O)c1cccc(Cl)c1 (stereo not drawn)	0	0	0	0	0	0	-	-
CCS(=O)(=O)c1ccc(O)c(NC(=O)COc2ccc(C)cc2)c1	0	0	-	-	-	-	-	-
C[C@@H]1CCCCO[C@@H](CN(C)Cc2ccncc2)[C@@H](C)CN([C@@H](C)CO)C(=O)c2cc(NS(C)(=O)=O)ccc2O1	-	-	0	-	-	-	-	-
OC[C@@H]1CN(Cc2ccc(-c3ccccc3)cc2)C[C@H](n2cnc3c(NCc4ccc(F)cc4)ncnc32)O1	-	0	0	0	-	0	-	-
COc1cccc(-c2cnc(C(O)c3ccc(C)cc3)[nH]2)c1 (stereo not drawn)	-	0	0	0	0	0	-	-
Cc1ccccc1-c1cnc2c(c1)C(=O)N([C@@H](C)CO)C[C@H](C)[C@@H](CN(C)Cc1cncnc1)O2	-	-	0	0	-	0	-	-
O=C(Cn1cc(COc2ccc(Br)cc2[N+](=O)[O-])nn1)c1ccc(O)cc1	0	0	0	0	0	1.7	0	0
C[C@@H]1CCCCO[C@@H](CN(C)Cc2ccc3c(c2)OCO3)[C@H](C)CN([C@@H](C)CO)C(=O)c2cc(NC(=O)Nc3ccc(F)cc3)ccc2O1	-	-	0	0	-	0	-	-
SMILES	MITF TRPM1 HTS	SMARCA2 activ	esBAF inh	AF4-AF9 inh	Wnt act	FGF22 binding-1	FGF22 binding-2	SYPRO no-protein
CN(C)c1ccc(NC(N)=S)cc1	0	0	-	0	0	0	-	-
CCCCNC(=S)N1CCN(Cc2ccc3c(c2)OCO3)CC1	0	0	-	0	0	0	-	-
COc1ccc(S(=O)(=O)N(C)C[C@@H]2Oc3c(NS(=O)(=O)c4ccc(C)cc4)cccc3C(=O)N([C@H](C)CO)C[C@@H]2C)cc1	-	-	0	0	-	1.3	0	0
C/C=C/c1ccc([C@H]2[C@@H](CO)N3CCCCN(C(=O)Nc4ccc(F)cc4)C[C@H]23)cc1	-	-	0	0	-	0	-	-
CC(C)CC#Cc1cnc2c(c1)C(=O)N([C@@H](C)CO)C[C@H](C)[C@@H](CN(C)Cc1ccccn1)O2	-	-	0	0	-	1.6	0	0
C[C@@H]1CCCCO[C@H](CN(C)C(=O)C2CCCCC2)[C@H](C)CN([C@@H](C)CO)C(=O)c2cc(NS(=O)(=O)c3cccs3)ccc2O1	-	-	0	0	-	0	-	-
O=C(N/N=C\c1c[nH]c2ccccc12)c1ccc(O)cc1	0	0	0	0	0	6.7	-	0
C[C@H](CO)N1C[C@H](C)[C@@H](CN(C)C(=O)Nc2cccc3ccccc23)Oc2c(NS(=O)(=O)c3ccc(F)cc3)cccc2C1=O	-	-	0	0	-	0	-	-
CS(=O)(=O)N1CC2(C1)[C@@H](c1ccccc1)[C@@H](CO)N2Cc1ccc(F)cc1	-	-	-	0	-	1.9	0	0
O=C(COc1ccc2c(c1)oc(=O)c1ccccc12)NC(Cc1ccc(Cl)cc1)C(=O)O (stereo not drawn)	0	0	0	0	0	1.6	0	0
CO[C@@H]1CN(C)C(=O)c2cc(NC(=O)c3ccccc3F)ccc2OC[C@H](C)N(C)C[C@H]1C	-	-	0	0	-	0	-	-
CCOc1ccc2oc(C(=O)NC(C)(C)CC)c(C)c2c1	0	0	0	0	0	0	-	-
CCOC(=O)[C@]12CCC=C1N(Cc1ccccc1)C(=O)[C@H](CC(=O)NCc1ccc(C)o1)C2	-	0	-	0	0	0	-	-
COCC(=O)Nc1ccc2c(c1)[C@@H]1C[C@@H](CC(=O)NCc3ccccn3)O[C@@H](CO)[C@@H]1O2	-	-	0	0	-	1.3	0	0
C[C@H](CO)N1C[C@H](C)[C@@H](CN(C)C(=O)Nc2cccc3ccccc23)Oc2c(NS(C)(=O)=O)cccc2C1=O	-	-	0	0	-	1.8	0	0
Nc1nonc1N/N=C\c1ccccc1	-	0	-	0	0	2.0	0	0
O=C(Nc1nccs1)c1ccc(Br)o1	0	0	0	-	-	-	-	-
COc1ccc(S(=O)(=O)N(C(C)=O)c2ccc(OC(C)=O)c3ccccc23)cc1[N+](=O)[O-]	0	0	0	0	0	1.5	0	0
